According to PubChem BioAssay (NCATS):
“And” between values parts separate entries of the source, which are not always exact repeats. Equal values may be shown once. Records with an inconclusive call do not appear. Unmarked numbers belong to inactive results. The source made the active and inactive calls. Calls come from the whole dose curve; as a rule, active = well fitted curve in the direction sought with a large enough effect; inconclusive = small, poorly fitted or top-dose-only effect, or another doubt; inactive = no such curve, though single readings can be large; an effect the other way counts as inactive or inconclusive.

How the values were obtained:
[1] = Viability qHTS for spleen associated tyrosine kinase inhibitor (SYKi) drug resistant MV4-11 cells (AID 1963824); note: nearly all actives have a fitted effect of over 35% in size
Method in brief: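 SYK inhibitor-resistant MV4-11 AML cells, 500 per well, added to predispensed compounds and incubated 72 hr at 37 C, 5% CO2. Viability measured by CellTiter-Glo luminescence after 10 min at room temperature.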

[2] = Cellular viability qHTS for adrenocortical cancer (ACC) cell line NCI-H295R (AID 1963990); note: nearly all actives have a fitted effect of over 60% in size
Method in brief: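 Viability of NCI-H295R after 48 h of treatment (final up to 46 uM) measured through cellular ATP luminescence.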

[3] = Cellular viability qHTS for adrenocortical cancer (ACC) cell line SW-13 (AID 1963989); details: SW-13 ACC cells viability, CellTiter-Glo, 48 h; activity (max response): hits give low values; note: nearly all actives have a fitted effect of over 65% in size;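 for activity (max response): cells grown in serum-free medium with ITS supplement; % is set by controls: 0 for no effect and ±100 for the full control effect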
Method in brief: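 Here, serum-free SW-13 cultures were dosed up to 46 uM. Following 48 h, ATP-dependent luminescence (CellTiter-Glo) reported viable cells, and logistic modeling produced IC50 values.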
Potency is the fitted concentration of half-maximal effect.

| Compound | Potency [1] | Potency [2] | activity (max response) [3] [%] | Potency [3] |
| --- | --- | --- | --- | --- |
| COc1cccc(C(=O)CCN[C@@H](C)[C@H](O)c2ccccc2)c1 | inactive | 25.9 µM (active) | – | – |
| COc1cc(CC(C)N)cc2c1OCO2 (centres undefined) | inactive | inactive | -21.8 | – |
| C[C@@H]1O[C@@H](O[C@H]2C[C@@H](O)[C@]3(CO)[C@H]4[C@H](O)C[C@]5(C)[C@@H](C6=CC(=O)OC6)CC[C@]5(O)[C@@H]4CC[C@]3(O)C2)[C@H](O)[C@H](O)[C@H]1O | 84.1 nM (active) and 63.2 nM (active) and 33.2 nM (active) | 36.6 nM (active) and 56.2 nM (active) | – | 20.6 nM (active) and 44.7 nM (active) |
| CC[C@@H](CO)NC(=O)[C@@H]1C=C2c3cccc4c3c(cn4C)C[C@H]2N(C)C1 | 9.44 µM (active) | inactive | -2.39 | – |
| CCCCCCCCCCCCCCCC[N+](C)(C)C | 1.19 µM (active) | 8.2 µM (active) | – | 7.31 µM (active) |
| O=C(O)Cc1ccccc1 | inactive | inactive | -6.54 | – |
| CC1(C)C(C=C(Cl)Cl)C1C(=O)OC(C#N)c1cccc(Oc2ccccc2)c1 (centres undefined) | inactive | inactive | 4.33 | – |
| CC[N+]1(C)CCCC(OC(=O)C(O)(c2ccccc2)c2ccccc2)C1 (centres undefined) | inactive | inactive | 0.735 | – |
| COc1cc(CCN)cc(OC)c1OC | inactive | inactive | -7.31 | – |
| CC(CC(C(N)=O)(c1ccccc1)c1ccccc1)N(C)C (centres undefined) | inactive | inactive | 5.97 | – |
